Experimental data reported in PubChem BioAssay AID651568 (National Center for Advancing Translational Sciences (NCATS), 2012).
Hit rate of the full screen: of about 1,200 compounds, about 55 (5%) were called active. Roughly 15% stayed inconclusive and do not appear here. Calls follow the shape of the dose curve; as a rule, active = well fitted inhibition curve with a large enough effect; inconclusive = small, poorly fitted or top-dose-only effect; inactive = no such curve, though single readings can be large or run the other way. The list comes from a sample in which actives are over-represented; it also holds similar structures and randomly drawn compounds.

test: qHTS Assay to Find Inhibitors of Chronic Active B-Cell Receptor Signaling: Hit Validation in Renilla Reporter Assay; details: TMD8 IkB-Renilla luciferase reporter, NF-kB signaling; series mostly up to 57.5 µM; activity change, negative = inhibition: at the top concentration; also: nearly all actives have a fitted effect of over 70% in size
How it was run: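 Orthogonal secondary test of primary-screen hits in ABC-DLBCL cells carrying constitutively expressed IkB-Photinus and Renilla luciferase reporters, read by Dual-Glo luminescence; luciferases differ from the primary assay's click beetle enzymes, to exclude assay-specific artifacts.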
% is scaled to controls: 0 for no effect and ±100 for the full control effect; potency is read from the fitted curve at half-maximal effect.

| Structure (SMILES) | activity change, negative = inhibition | Potency |
| --- | --- | --- |
| CCOc1nc(OCC)nc(N2CCC(C)CC2)n1 | -2.28% (inactive) | – |
| CCOc1ccc(S(=O)(=O)Nc2ccc3oc(C)c(C(=O)OCCOC)c3c2)cc1 | 9.42% (inactive) | – |
| CC(=O)Nc1cc(N=Cc2ccc(O)cc2O)c(Cl)cc1Cl | – | 12 µM (active) |
| CC(C)N1C(=O)/C(=C/c2nc3ccccc3c(=O)n2-c2ccccc2)c2ccccc21 | – | 13.5 µM (active) |
| Cc1cccc(-n2c3nc(=O)[nH]c(=O)c-3cc3cc([N+](=O)[O-])ccc32)c1 | – | 26.9 µM (active) |
| S=c1nc2ccccc2c2nc(-c3ccccc3Cl)[nH]n12 | -27.4% (inactive) | – |
| CCn1c2ccccc2c2cc(NC(=O)c3cc(OC)cc(OC)c3)ccc21 | 2.33% (inactive) | – |
| COc1ccc(/C=N/NC(=O)c2ccc3c(c2)NC(=O)C(C)(C)O3)cc1OC | -5.68% (inactive) | – |
| CN(C)c1nc(=NCc2ccco2)ss1 | – | 16.9 µM (active) |
| CCOc1ccccc1C(=O)N1CCN(c2cccc(Cl)c2)CC1 | -20.3% (inactive) | – |
| COC(=O)CCC(=O)NC(=S)Nc1sc(C)c(C)c1C(N)=O | 4.1% (inactive) | – |
| CCCc1nc([N+](=O)[O-])c(S(=O)(=O)c2ccccc2)n1CC(C)C | – | 30.1 µM (active) |
| CCCCn1c(SCC(=O)c2cc(OC)ccc2OC)nc2cc(S(N)(=O)=O)ccc21 | -0.961% (inactive) | – |
| COc1ccccc1-c1cc(C(=O)Nc2cccnc2)no1 | -1.55% (inactive) | – |
| COc1cc(/C=N/N(C)c2ccccc2)ccc1O | 7.62% (inactive) | – |
| Cc1ccc(C)c(-n2c3nc(=O)[nH]c(=O)c-3cc3cc([N+](=O)[O-])ccc32)c1 | – | 16.9 µM (active) |
| COc1ccc(-c2c(C)c3ccc(O)cc3oc2=O)cc1OC | 28.9% (inactive) | – |
| COc1ccccc1-c1nnc2sc(-c3ccc(N(C)C)cc3)nn12 | 2.63% (inactive) | – |
| O=C(CSc1nc2ccccc2c(=O)n1-c1ccccc1F)NC1CC1 | -9.62% (inactive) | – |
| O=C(Cc1n[nH]c(=O)c2ccccc12)OCC(=O)c1ccc2c(c1)OCCO2 | 2.17% (inactive) | – |
| CC(=O)Nc1ccc(NS(=O)(=O)c2cc(-c3n[nH]c(=O)c4ccccc34)ccc2C)cc1 | 19.6% (inactive) | – |
| CCc1nc2ccccc2c(C(=O)OCc2nc3ccccc3c(=O)[nH]2)c1C | -0.954% (inactive) | – |
| COc1cccc(/C=N/NC(=S)Nc2cccc(S(=O)(=O)N(C)C)c2)c1 | 17.9% (inactive) | – |
| Cc1cccc(C(=O)N[C@H](C(=O)Nc2nc3ccccc3[nH]2)C(C)C)c1 | -18.3% (inactive) | – |
| CCc1ccc(/C=N/NC(=O)c2cc(C3CC3)nc3ccccc23)s1 | -10.8% (inactive) | – |
| COc1cc(/C=C2\OC(=O)c3c(OC)cccc32)ccc1O | 1.72% (inactive) | – |
| COc1ccccc1/C=N/NC(=S)Nc1cccnc1 | -2.9% (inactive) | – |

| Structure (SMILES) | activity change, negative = inhibition | Potency |
| --- | --- | --- |
| CCC1=Nc2cc(C(=O)NCc3ccco3)ccc2Sc2ccc(C)cc21 | -16.4% (inactive) | – |
| CCOC(=O)C1=C(C)NC(C)=C(C(=O)OCC)C1C(=O)OCC(=O)NCc1ccccc1OC | 20.3% (inactive) | – |
| CCOC(=O)c1c(C)[nH]c(C(=O)N/N=C/c2ccc(Br)cc2)c1C | – | 10.7 µM (active) |
| COc1cc(OC)c(OC)cc1/C=C/C(=O)c1ccc(NS(=O)(=O)c2ccc(C)cc2)cc1 | -16.9% (inactive) | – |
| Cc1ccc(S(=O)(=O)n2cc(-c3ccccc3)c3ccccc32)cc1 | 4.15% (inactive) | – |
| CCN(c1cccc(C)c1)S(=O)(=O)c1ccc(-c2cc(C)no2)s1 | 12% (inactive) | – |
| Cc1ccc(C)c(Cn2c(=O)n(-c3ccc(CC(=O)NCc4ccco4)cc3)c(=O)c3sccc32)c1 | -11% (inactive) | – |
| CC(=O)OCC(=O)[C@@]1(O)CC[C@H]2[C@@H]3CCC4=CC(=O)C=C[C@]4(C)[C@H]3[C@@H](O)C[C@@]21C | 0.226% (inactive) | – |
| COc1ccc(C2CC(c3ccc(OC)c(OC)c3)=NN2C(=O)c2ccccc2)cc1 (centres undefined) | -1.47% (inactive) | – |
| O=C(/C=C/c1ccccc1)c1ccc(NC2=NCCCS2)cc1 | – | 21.3 µM (active) |
| O=C(Cc1ccc(-n2c(=O)c3ccccc3n(Cc3ccccc3F)c2=O)cc1)NCC1CCCO1 (centres undefined) | -0.408% (inactive) | – |
| CCN(CC)c1ccc(NC(=O)CN2CCN(CC(=O)Nc3ccccc3F)CC2)cc1 | -0.989% (inactive) | – |
| Cc1cc(C)cc(N2CC(O)=C(c3nc4ccccc4c(=O)[nH]3)C2=N)c1 | -4.94% (inactive) | – |
| O=C(N/N=C/c1ccc(Cl)cc1)c1n[nH]c2c1CCCC2 | -7.41% (inactive) | – |
| COc1cc(OC)cc(-c2cc3cc4c(cc3cn2)OCO4)c1 | -4.56% (inactive) | – |
| CCC(=NCCc1c(C)[nH]c2ccc(C)cc12)C1=C(O)CC(c2ccccc2)CC1=O (centres undefined) | -14.9% (inactive) | – |
| COc1ccc(Nc2cc3n(c(=O)n2)CCc2cc(OC)c(OC)cc2-3)c(C)c1 | -11% (inactive) | – |
| N#Cc1ccc(-c2cccs2)nc1SCc1cccnc1 | -1.59% (inactive) | – |
| COc1ccc(-c2cnnn2-c2ccc(N)cc2)cc1OC | 1.69% (inactive) | – |
| Cc1ccc2c(c1)C(=O)C(=O)N2CC1COc2ccccc2O1 (centres undefined) | -20.1% (inactive) | – |
| COc1cc2c(cc1OC)-c1cc(NC3CCCCCC3)nc(=O)n1CC2 | -5.21% (inactive) | – |
| OC(CNCc1ccc(-c2ccccc2)cc1)c1ccccc1 (centres undefined) | -0.413% (inactive) | – |
| O=C(Cc1ccc(-c2ccccc2)cc1)NCc1ccccc1 | 7.26% (inactive) | – |
| Cc1ccc(N2C(=O)c3cccc4c(N)ccc(c34)C2=O)c2cccnc12 | -20.2% (inactive) | – |
| CCOC(=O)C1=C(O)/C(=C/c2ccc(OCC(=O)O)c(OCC)c2)SC1=Nc1ccccc1 | -13% (inactive) | – |
| CCOc1ccc(NC(=O)c2cc(OC)nc3ccccc23)cc1 | -0.0858% (inactive) | – |
| Cc1ccc(NS(=O)(=O)c2ccc(-c3cnc(C4CC4)o3)cc2)c(C)c1 | 5.35% (inactive) | – |

| Structure (SMILES) | activity change, negative = inhibition | Potency |
| --- | --- | --- |
| COc1ccc(-c2c(-c3cc(OC)c(OC)c(OC)c3)noc2C)cn1 | -20.2% (inactive) | – |
| CCCn1nc(Oc2nc(N(C)C)nc(N(C)C)n2)ccc1=O | -0.0736% (inactive) | – |
| CC(=O)N1CC(=O)N=C1SCC(=O)Nc1nc(C)c(-c2ccccc2)s1 | 11.2% (inactive) | – |
| O=Cc1ccccc1OCCOc1ccccc1C=O | – | 12 µM (active) |
| CC1=NN(C(N)=S)C(=O)C1N=Nc1cccc([N+](=O)[O-])c1 (centres undefined) | -13.6% (inactive) | – |
| O=C(NN=C1CCCC1)c1n[nH]c2c1CCCC2 | 0.76% (inactive) | – |
| CCc1ccc(CNC(=O)Cc2ccc(NC(=O)C3=C(C)OCCS3)cc2)cc1 | 0.25% (inactive) | – |
| CC1=CC(C)(C)N(S(=O)(=O)c2ccc(C)cc2)c2cc(C)ccc21 | -7.09% (inactive) | – |
| COC(=O)[C@@H]1[C@@H](C#N)C2(c3ccccc3-c3ccccc32)N(c2ccc(Cl)cc2)N1C#N | – | 4.78 µM (active) |
| CCOc1ccc(N(CC(=O)Nc2ccccc2C)S(=O)(=O)c2c(C)noc2C)cc1 | 0.105% (inactive) | – |
| COc1ccc(C(=O)Nc2ccc(-n3nncc3-c3ccc(OC)c(OC)c3)cc2)cc1 | -26.9% (inactive) | – |
| COc1cc(OC)c2c(-c3cccc(-c4ccc(NC(C)=O)cc4)c3)cc(=O)oc2c1 | -17.9% (inactive) | – |
| CCOC(=O)c1c(C)c(C(=O)OCC)n(C)c1C | -16.5% (inactive) | – |
| Cc1ccc(Sc2c(CO)c(-c3ccccc3)nn2C)cc1 | 4.68% (inactive) | – |
| COC(=O)c1ccc(C)c(NS(=O)(=O)c2ccc(OC)cc2)c1 | 32.4% (inactive) | – |
| COc1cc(/C=C2\N=C(c3ccccc3)NNC2=O)cc(OC)c1OC | 24.1% (inactive) | – |
| COc1ccc([C@H]2CC(=O)C=C(c3ccc(OC)cc3OC)C2)cc1 | 9.69% (inactive) | – |
| CCCC(=O)OCCNc1cc(Sc2nccn2C)c2nonc2c1[N+](=O)[O-] | – | 3.79 µM (active) |
| COc1ccc(-c2sc3cc(OC)c(OC)cc3c2C#CC(C)(C)O)cc1 | 6.22% (inactive) | – |
| Cc1cc(C)n(-c2nc3ccccc3c(=O)n2OCC#N)n1 | – | 16.9 µM (active) |
| COc1ccc(NC(=O)C(=O)c2cn(CC(=O)N3CCCC3)c3ccccc23)cc1 | 5.43% (inactive) | – |
| CCOC(=O)C(C)N1C(=O)S/C(=C/c2ccc3c(c2)n(C)c(=O)n3C)C1=O (centres undefined) | 1.42% (inactive) | – |
| COc1ccc(C(=O)/C=C/c2ccc(O)cc2)c2c1CC(O)C(C)(C)O2 (centres undefined) | – | 23.9 µM (active) |
| COC(=O)c1cc(C(=O)N2CCN(c3cccc(Cl)c3)CC2)cc([N+](=O)[O-])c1 | -0.459% (inactive) | – |
| COc1ccc(S(=O)(=O)N2CCCCC2)cc1NS(=O)(=O)c1cc(Cl)ccc1Cl | 32.2% (inactive) | – |
